Sampled rows, rich in hits. Any-hit rate of the full collection: about 1.5%.
WRN inhibitor: inhibitors of human WRN helicase; Q14191; WRN helicase unwinding, fluorescent forked duplex, kinetic; Potency, µM (highest dose often 114 µM), for the others: top-dose activity change, negative = inhibition, most hits filed as inhibitors; 0.46% of 360,000 active; AID 651768; further: potency means the concentration at half of the fitted maximal effect; nearly all actives have a fitted effect of over 55% in size
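Kinetic fluorescence helicase assay: unwinding of a quenched forked DNA duplex (100 nM final) with 2 mM ATP final raises red fluorescence (525/598 nm). Compounds sat 15 min at room temperature with 20 nM WRN beforehand.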
APEX1 inh: APE1 (human) endonuclease inhibition. P27695. AID 2517. 0.35% of 350,000 active. recombinant APE1, TAMRA/BHQ-2 abasic DNA cleavage fluorescence. Potency, µM (highest dose often 65.8 µM), for the others: at the highest dose activity change, negative = inhibition, most hits filed as inhibitors;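 further: potency means the concentration at half of the fitted maximal effect; plate controls were vehicle for no effect and reference inhibitor for full effect; nearly all actives have a fitted effect of over 55% in size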
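Incision of a quenched TAMRA/BHQ-2 THF abasic-site duplex (50 nM) by 0.75 nM APE1, after 15 min compound preincubation, measured as fluorescence increase over three 60 s reads. Values normalized to buffer, DMSO and NSC13755 control wells.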
PI5P4K alpha inh: blocks human PI5P4K alpha kinase activity. PI5P4Kalpha enzyme, ADP-Glo luminescence, 60 min; stronger effect = lower value. AID 652105. 1.2% of 330,000 active. P48426. max response, %; active means max response of -50% or lower; inconclusive means between -30% and -50%; inactive means -30% or higher; further: value at the top dose of about 77 µM
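ADP-Glo luminescence end-point after a 60 min room-temperature kinase reaction. PI5P4Kalpha and substrate in HEPES pH 7.4 buffer with EGTA, 0.1% CHAPS and 5% DMSO; ATP at 5 microM final.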
RECQ1 inh-1: blocks DNA unwinding by human RECQ1; RECQ1 DNA unwinding, red fluorescence kinetic read; Potency, µM (titrated, usually from 57.3 µM), for inactives: top-dose activity, negative = inhibition, hits mostly inhibitors; 0.54% of 240,000 active; AID 2549;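 further: potency means the concentration at half of the fitted maximal effect; plate controls were vehicle for no effect and no enzyme for full effect; nearly all actives have a fitted effect of over 30% in size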
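RECQ1T1 50 nM; forked duplex (20 bp + 30-nt ss tails) 200 nM, ATP 2 mM final; pH 8.0, 2 mM MgCl2, 2.5 ug/ml poly(dI-dC); 15 min compound preincubation; discontinuous kinetic read over 2 h at RT.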
BLM inh: blocks DNA unwinding by human BLM helicase. Potency, µM (titrated, usually from 56.1 µM), inactives show top-dose activity change, negative = inhibition, hits mostly inhibitors. P54132. recombinant BLM DNA unwinding, fluorescence dequenching. AID 2528. 0.2% of 350,000 active;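 further: potency means the concentration at half of the fitted maximal effect; plate controls were vehicle for no effect and no enzyme for full effect; nearly all actives have a fitted effect of over 35% in size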
Target sequence (P54132 whole entry, looked up): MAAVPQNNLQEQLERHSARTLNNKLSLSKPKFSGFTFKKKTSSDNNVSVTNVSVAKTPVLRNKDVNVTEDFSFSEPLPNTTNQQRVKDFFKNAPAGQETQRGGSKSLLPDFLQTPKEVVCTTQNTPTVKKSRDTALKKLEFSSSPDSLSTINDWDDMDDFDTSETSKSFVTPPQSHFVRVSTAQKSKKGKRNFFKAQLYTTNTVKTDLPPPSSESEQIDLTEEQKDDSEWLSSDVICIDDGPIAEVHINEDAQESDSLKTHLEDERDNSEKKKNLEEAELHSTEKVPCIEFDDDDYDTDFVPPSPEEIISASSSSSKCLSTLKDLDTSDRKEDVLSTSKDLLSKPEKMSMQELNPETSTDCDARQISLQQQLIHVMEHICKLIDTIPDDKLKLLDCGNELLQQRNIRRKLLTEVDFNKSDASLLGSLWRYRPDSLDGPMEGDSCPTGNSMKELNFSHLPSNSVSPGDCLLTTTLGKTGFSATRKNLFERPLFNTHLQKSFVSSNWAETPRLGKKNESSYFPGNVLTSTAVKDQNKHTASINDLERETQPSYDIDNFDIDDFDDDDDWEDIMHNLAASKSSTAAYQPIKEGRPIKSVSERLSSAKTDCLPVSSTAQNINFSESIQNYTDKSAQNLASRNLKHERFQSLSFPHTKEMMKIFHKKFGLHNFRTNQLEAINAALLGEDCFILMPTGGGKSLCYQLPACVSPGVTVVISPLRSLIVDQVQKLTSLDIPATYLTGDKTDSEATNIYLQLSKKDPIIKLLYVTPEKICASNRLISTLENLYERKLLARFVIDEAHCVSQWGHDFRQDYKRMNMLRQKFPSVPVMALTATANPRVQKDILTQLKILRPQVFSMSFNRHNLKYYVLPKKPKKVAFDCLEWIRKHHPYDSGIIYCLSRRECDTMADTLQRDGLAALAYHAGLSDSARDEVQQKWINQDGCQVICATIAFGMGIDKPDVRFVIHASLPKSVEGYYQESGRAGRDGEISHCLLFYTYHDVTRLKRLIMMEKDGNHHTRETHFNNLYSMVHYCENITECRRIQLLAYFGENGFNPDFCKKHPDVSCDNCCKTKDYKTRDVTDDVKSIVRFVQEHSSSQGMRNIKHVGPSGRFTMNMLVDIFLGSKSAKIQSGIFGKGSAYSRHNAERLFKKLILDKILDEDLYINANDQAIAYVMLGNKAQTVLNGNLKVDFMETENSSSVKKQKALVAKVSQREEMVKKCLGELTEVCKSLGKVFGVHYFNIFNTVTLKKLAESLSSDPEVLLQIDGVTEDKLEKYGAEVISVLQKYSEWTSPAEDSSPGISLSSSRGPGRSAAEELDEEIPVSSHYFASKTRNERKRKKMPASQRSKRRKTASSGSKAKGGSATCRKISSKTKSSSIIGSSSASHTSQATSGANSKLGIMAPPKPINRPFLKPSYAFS
FEN1 inhibitor: inhibitors of human flap endonuclease 1 | P39748 | Recombinant FEN1 flap cleavage, fluorescence, 15 min | Potency, µM (doses to about 114 µM), for the others: at the top dose activity change, negative = inhibition, hits mostly inhibitors | 0.35% of 390,000 active | AID 588795; further: potency means the concentration at half of the fitted maximal effect; nearly all actives have a fitted effect of over 65% in size
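Recombinant FEN1 (10 nM) was preincubated with pin-transferred compounds for 15 min at room temperature, then flap DNA substrate (50 nM final) was added. Plates were read at 0 and 15 min, and normalized concentration–response data were fitted to a four-parameter Hill equation.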
RECQ1 inh conf: confirmation of human RECQ1 helicase inhibitors | AID 2708 | shares compounds with RECQ1 inh-1 | RECQ1 helicase DNA unwinding, fluorescence | Potency, µM (titrated, usually from 229 µM), without a hit: at the top dose activity change, negative = inhibition, actives largely listed as inhibitors | 28% of 610 active; further: potency means the concentration at half of the fitted maximal effect; nearly all actives have a fitted effect of over 45% in size
ADP FP counter: counter-screen for RECQ1 inhibitors: ADP displacement. shares compounds with RECQ1 inh-1. ADP fluorescence polarization displacement counterscreen. Potency, µM (titrated, usually from 228 µM), for inactives: at the highest dose activity change, negative = inhibition, usual class: inhibitors. 27% of 530 active; further: potency means the concentration at half of the fitted maximal effect; nearly all actives have a fitted effect of over 45% in size
RECQ1 inh-2: blocks human RECQ1 DNA unwinding; recombinant RECQ1 DNA unwinding, red fluorescence; Potency, µM (titrated, usually from 119 µM), without a hit: at the highest dose activity, negative = inhibition, usual class: inhibitors; shares compounds with RECQ1 inh-1; 15% of 1,100 active; further: potency means the concentration at half of the fitted maximal effect; nearly all actives have a fitted effect of over 50% in size
The depositor's hits bear a star; i = inactive; ? = inconclusive; . = not tested or not shown; [ ] = dose if it differs, or a comment. Unless noted, the call rests on the fitted dose curve; in most records, active means well fitted curve in the direction sought with a large enough effect; inconclusive means small, poorly fitted or top-dose-only effect, or another doubt; inactive means no such curve, though single readings can be large; an effect the other way counts as inactive or inconclusive. Unless noted, on the % scale 0 is the no-effect control and ±100 the full control effect.

SMILES	WRN inhibitor	APEX1 inh	PI5P4K alpha inh	RECQ1 inh-1	BLM inh	FEN1 inhibitor	RECQ1 inh conf	ADP FP counter	others
COCCCn1c(=O)/c(=C\c2ccccc2OC(F)F)s/c1=C(/C#N)C(=O)NC(C)C	-18%	1%	11	?	-7%	-1%	.	.	RECQ1 inh-2=-13%
O=C(O)CC(SCC(=O)Nc1ccc(S(=O)(=O)N2CCCC2)cc1)C(=O)O (configuration not stated)	-8%	-7%	-1	i	1%	6%	2%	-9%
CCCCn1c(SCC(=O)c2ccc(O)c(O)c2)nc2ccsc2c1=O	?	-9%	-23	22µM*	-24%	7%	.	.	RECQ1 inh-2=8.9µM*
COc1ccc(CC(=O)Nc2ccc(C(=O)Nc3ccccc3C(=O)O)cc2)cc1OC	-31%	1%	-20	-1%	-9%	7%	15%	-12%
CCCCc1cc(=O)oc2cc(C)c(CN3CCCC3)c(O)c12	50µM*	-12%	.	13µM*	?	?	20µM*	50µM*	RECQ1 inh-2=?
C=CCn1c(COc2ccc(F)cc2)nnc1SCC(=O)NC(=O)NCc1ccco1	-21%[57.1 µM]	?	.	?	-29%	3%	.	.	RECQ1 inh-2=?
CCOC(=O)N1CCN(C(=O)Cn2nc(-c3ccc(Cl)cc3)ccc2=O)CC1	6%	-5%	-8	-5%	-2%	-1%	.	.
COc1cc(/C=N/N2C(=O)CSC2=S)ccc1O	?	4%	-51*	?	-1%	?	.	.	RECQ1 inh-2=?
Cc1cccc(N2CCN(S(=O)(=O)c3ccc4c(c3)CCN4C(=O)CCC(=O)O)CC2C)c1 (configuration not stated)	-33%	-4%	3	-8%	-5%	?	?	?
Cc1ccc2nc(Cl)c(-c3ccccc3)cc2c1	5%	.	23	.	.	-21%	.	.
Cc1ccc(N(C(=O)Cn2nnc3ccccc32)C(C(=O)NCc2ccco2)c2cccnc2)cc1 (configuration not stated)	0%	-11%	-5	-1%	-7%	0%	.	.
CC(=O)Oc1ccc(C(=O)Nc2ccc3c(c2)C(=O)N(CCC(=O)O)C3=O)cc1	-22%	-1%	.	-14%	-3%	-1%	?	?
O=C(Nc1nnc(Cc2ccccc2)s1)C1CCN(C(=O)c2cccs2)CC1	.	.	.	.	.	-12%	.	.
CCN(CC)c1cccc(OC2=NS(=O)(=O)c3ccccc32)c1	-17%	15%	-10	?	-4%	-1%	.	.	RECQ1 inh-2=-22%
Cn1nnc(NC(=O)c2ccc(C(C)(C)C)cc2)n1	5%	12%	-2	20µM*	0%	11%	.	.	RECQ1 inh-2=-7%
c1ccc(COC[C@@H]2CO2)cc1	.	18%	.	0%	4%	.	.	.
CC1CCN(C(=O)/C(=C/c2ccccc2Cl)c2ccccc2)CC1	-9%	0%	3	-3%	-11%	-19%	.	.
CC(C)C(C)NC(=O)CSc1nc2scc(-c3ccco3)c2c(=O)n1-c1ccccc1 (configuration not stated)	-10%	-1%	?	i	-14%	-2%	.	.
O=C(O)/C=C/c1ccc(/C=C/C(=O)O)cc1	.	3%	.	11%	.	.	.	.
COc1cccc(C(=O)c2cn(CC(=O)Nc3cccc(C)c3C)c3nc(C)ccc3c2=O)c1	.	.	.	.	-14%	2%	.	.
CCOc1cc(/C=C2\NC(=O)NC2=O)ccc1OC(C)C(=O)O (configuration not stated)	7%	-4%	-7	.	-1%	8%	.	.
CCC(C(=O)O)C1OC(C(C)C(O)C(C)C(=O)C(CC)C2OC3(C=CC(O)C4(CCC(C)(C5CCC(O)(CC)C(C)O5)O4)O3)C(C)CC2C)C(C)CC1C (configuration not stated)	.	.	.	.	-3%	.	.	.
CCOC(=O)c1[nH]c2ccc(C)cc2c1NC(=O)CN1CCCCC1	-5%	2%	4	-4%	-3%	-7%	.	.
CC1CCCN(C(=S)SCC(=O)c2cc(Br)cc(Br)c2O)C1 (configuration not stated)	89µM*	-7%	-4	?	-8%	50µM*	.	.	RECQ1 inh-2=-20%
COc1ccc(CCn2c(=S)[nH]c3cc(C(=O)N4CCOCC4)ccc3c2=O)cc1OC	0%	17%	-3	35µM*	-6%	4%	.	.	RECQ1 inh-2=-48%
CCN(CC)c1nn2c(=O)c(C(=O)NCc3cccc(C)c3)cnc2s1	.	.	.	.	-2%	1%	.	.
COC(=O)c1cn(C)c2ccc(S(=O)(=O)N3CCCC3)cc2c1=O	6%	-3%	.	?	-2%	-8%	.	.	RECQ1 inh-2=-31%
COc1ccc(OC)c(CC2C(=O)Nc3ccc(Br)cc32)c1 (configuration not stated)	.	.	.	.	-4%	0%	.	.
Cc1cccc(C)c1NC(=O)CN1C(=O)S/C(=C\c2cccn2C)C1=O	-9%	3%	.	i	-2%	-1%	.	.
